TRb-SRC2 inh = inhibitors of human thyroid hormone receptor beta-SRC2 interaction | P10828 | TRbeta-SRC2 peptide binding, fluorescence polarization; receptor liganded with 1 µM T3 | Potency, µM (highest dose often 106 µM), actives largely listed as inhibitors | 280,000 tested, 0.065% active | AID 1469; also: nearly all actives have a fitted effect of over 50% in size
Target sequence (P10828 whole entry, looked up): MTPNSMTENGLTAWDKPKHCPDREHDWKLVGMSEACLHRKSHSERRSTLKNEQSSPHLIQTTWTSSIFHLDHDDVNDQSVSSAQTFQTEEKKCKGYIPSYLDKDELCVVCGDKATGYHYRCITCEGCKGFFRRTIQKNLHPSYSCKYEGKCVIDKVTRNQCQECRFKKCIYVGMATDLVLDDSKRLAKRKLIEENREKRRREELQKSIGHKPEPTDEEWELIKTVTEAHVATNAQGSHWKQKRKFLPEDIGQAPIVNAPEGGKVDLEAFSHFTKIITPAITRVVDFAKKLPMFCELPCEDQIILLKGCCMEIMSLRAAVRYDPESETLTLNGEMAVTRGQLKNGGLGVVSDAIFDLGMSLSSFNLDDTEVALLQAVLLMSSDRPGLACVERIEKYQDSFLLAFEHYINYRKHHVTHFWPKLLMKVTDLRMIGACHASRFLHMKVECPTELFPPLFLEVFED
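Decrease in fluorescence polarization of 20 nM Texas Red SRC2 coactivator peptide flagged inhibition of its binding to 0.6 uM TRb LBD; 1 uM T3 included, incubation 5 hr, ex 555/em 632 nm.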
HttQ103 aggreg = mutant huntingtin aggregation inhibition | PC12 HttQ103-GFP aggregates, Acumen cytometry, 40 h | 220,000 tested, 1.1% active | Potency, µM (top dose mostly 46.1 µM), actives largely listed as inhibitors; also: nearly all actives have a fitted effect of over 60% in size
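Quantitative HTS on tebufenozide-induced (100 nM) PC12 cells stably expressing polyQ103 Huntingtin exon 1–GFP. Reduction of bright GFP aggregates, detected by laser scanning cytometry after lysis, identified actives across the titration.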
Coupling enz = counter-screen for Giardia aldolase inhibitors: coupling enzyme system. coupling enzyme system counterscreen, AmpLite Red fluorescence. activity change, negative = inhibition, % at 58.2 µM, hits read low. 290,000 tested, 0.67% active. AID 2472; in the data active = activity change below about -30%
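First, compound is pin-transferred into glyceraldehyde-3-phosphate coupling-enzyme reagent at 57.5 uM final and held 10 min at RT. Next, substrate, coupling system and AmpLite Red are added. After 20 min RT, fluorescence (525/598 nm) is read.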
HTT cytoprotect = Huntington cell model cytoprotection by ATP luminescence; 230,000 tested, 0.14% active; PC12 HTT-Q103 induced, cytoprotection, ATP luminescence, 40 h; AID 1471; Potency, µM (series often up to 56.4 µM), most hits filed as activators; also: nearly all actives have a fitted effect of over 45% in size
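Huntington model: PC12 line, ecdysone-inducible HTTQ103 exon1–GFP, tebufenozide 100 nM. Test articles in a dose series. Endpoint luminescence from cellular ATP.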
TexasRed fluor = Texas Red fluorescence interference in TRb-SRC2 counter-screen; 280,000 tested, 0.29% active; TRb/SRC2 Texas Red total fluorescence interference; Potency, µM (highest dose often 106 µM); AID 1479; active = well fitted curve in either direction with a large enough effect; inconclusive = small, poorly fitted or top-dose-only effect
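Human TRβ ligand-binding domain (0.6 uM) and Texas Red SRC2 peptide (20 nM) in Tris buffer with 1 uM T3 and 5% DMSO were incubated with pinned compound for 5 hr at ambient temperature. Total fluorescence was computed as S + 2P (555/632 nm).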
KDM4E inh = blocks human JMJD2E demethylase activity; Potency, µM (titrated, usually from 57.1 µM), most hits filed as inhibitors; 230,000 tested, 1.6% active; AID 2147; JMJD2E catalytic domain, FDH-coupled NADH fluorescence (FDH is formaldehyde dehydrogenase); B2RXH2; active = well fitted inhibition curve with a large enough effect, not every such curve was filed as active; inconclusive = small, poorly fitted or top-dose-only effect, or another doubt; inactive = no such curve, though single readings can be large or run the other way; also: nearly all actives have a fitted effect of over 50% in size
Numbers stand for hits; - = inactive; ? = inconclusive; . = no result shown; ! = not active in a repeat; [ ] = remark or other dose. An excerpt weighted towards active compounds, which were near 2% of everything screened. Unless noted, calls follow the shape of the dose curve; as a rule, active = well fitted curve in the direction sought with a large enough effect; inconclusive = small, poorly fitted or top-dose-only effect, or another doubt; inactive = no such curve, though single readings can be large; an effect the other way counts as inactive or inconclusive.

SMILES	TRb-SRC2 inh	HttQ103 aggreg	Coupling enz	HTT cytoprotect	TexasRed fluor	KDM4E inh
COc1ccc(OC)c(CNS(=O)(=O)c2ccc(-c3coc(C)n3)cc2)c1	-	.	.	.	-	.
COc1ccc(Br)cc1CNC(=O)c1cnc2sc(N3CCCC3)nn2c1=O	-	.	.	.	-	.
CCCOc1ccc(C(=O)NCC2OCCc3ccccc32)cc1 (centres undefined)	-	.	.	.	-	.
COc1ccccc1N1CCN(C(=O)CCc2nnc3n(C)c(=O)c4sccc4n23)CC1	?	.	.	.	22µM[quencher]	.
Cc1cccc(Cn2c(CN3CCCC(C)C3)nc3c2c(=O)n(C)c(=O)n3C)c1 (centres undefined)	-	.	.	.	-	.
CN(C)C=Nc1c(Br)cc(Br)c2nonc12	-	?	-43	-	-	-
Cc1ccc(Cl)cc1NC(=O)C(=O)NCCc1sc(-c2ccc(F)cc2)nc1C	-	.	.	.	-	.
C/C(=C\C(=O)c1ccccc1)Nc1ccc(O)cc1	?	-	-31.4	-	-	-
CCC(C)NC(=S)N1CCN(C(c2ccccc2)c2ccccc2)CC1 (centres undefined)	-	-	-	-[10 µM]	-	-
C=CCNC(=O)c1ccccc1NC(=O)C1COc2ccccc2O1 (centres undefined)	-	3.55µM	-	-[10 µM]	-	-
O=C1CCN2C=Nc3cccc4ccc1c2c34	-	?	-30.5	-	-	?
COc1ccc(/C=C/C(=O)c2cc3c(cc2N)OCO3)cc1	-	-	-	-	-	22.4µM
COc1cc(CNc2ccc(N3CCN(C(C)=O)CC3)cc2)ccc1OCc1ccccc1	-	-[9.22 µM]	-	-[10 µM]	-	16µM
O=C(c1ccc(CSc2nc3ccncc3n2Cc2cccc(F)c2)cc1)N1CCCCC1	-	.	.	.	-	.
O=S(=O)(NCc1nc2cccnc2n1Cc1ccc(F)cc1)c1ccc2c(c1)CCCC2	-	.	.	.	-	.
C/C(=C\C(=O)c1cccnc1)Nc1ccc(O)cc1	14.1µM	-	-	-	-	?
c1ccc2c(N3CCOCC3)nc(-c3ccncc3)nc2c1	-	?	-	-[10 µM]	-	-
CC(=O)NC(CCS(C)(=O)=O)C(=O)Nc1ccc2c(c1)OCO2 (centres undefined)	-	1.12µM	-	.	-	-
CC(C)(C)c1cccc(C(C)(C)C)c1O	-	.	.	.	-	.
Nc1cccc(-n2nnnc2CN2CCOCC2)c1	-	-	-31	-[10 µM]	-	-
O=C(CCc1ccccc1)NCc1ccncc1	.	.	-	.	.	.
Cc1c(C#N)c(NC(=O)CCl)n(Cc2ccccc2)c1C	-	3.98µM	-	-	-	-
NC(=NCc1ccc2c(c1)OCO2)NC(=O)c1ccccc1	-	.	-	.	-	4.5µM
Cn1c(NCCO)nc2c1c(=O)n(Cc1ccc(F)cc1)c(=O)n2C	.	.	-	.	.	.
C=CC1=C2C=C(C3CC3)N(CCCCO)C=C2C(=O)C(C)(OC(=O)c2ccco2)C1=O (centres undefined)	-[11.2 µM]	.	-42.4	-[10 µM]	-[11.2 µM]	?
SMILES	TRb-SRC2 inh	HttQ103 aggreg	Coupling enz	HTT cytoprotect	TexasRed fluor	KDM4E inh
CCCNC(=O)c1c(N)n(-c2ccc3c(c2)OCO3)c2nc3ccccc3nc12	-	-	-	-	-	-
CC(C)CN1C=C2C(=O)C(C)(OC(=O)C3CCCC3)C(=O)C=C2C=C1c1ccsc1 (centres undefined)	-[11.2 µM]	-[9.22 µM]	-	-[10 µM]	-[11.2 µM]	32µM!
c1ccc2c(c1)CCN(c1ncnc3nc[nH]c13)C2	-	-	-	-[10 µM]	-	-
Cn1cc(CN2CCc3c([nH]c4ccccc34)C2C2CCCCC2)cn1 (centres undefined)	-	-[9.22 µM]	-	-[10 µM]	-	20µM
COc1cc(CN2CCN(CCCc3ccccc3)C(CCO)C2)cc(OC)c1O (centres undefined)	.	.	-41.0	.	.	.
COc1ccc(CN2C(=O)c3cccnc3C2Nc2ccc(C)cc2)cc1 (centres undefined)	-	-	-	-	-	?
O=C(CCCn1c2ccccc2c(=O)c2ccccc21)Nc1cccc(Cl)c1	-	.	.	.	-	.
Cc1c(C(=O)NCc2ccccc2)sc2nc3n(c(=O)c12)CCCCC3	-	.	.	.	-	.
C=C1C(=O)[C@@]23[C@H](O)C[C@@H]4C(C)(C)CC[C@H](O)[C@]4(C)[C@@H]2C[C@H](O)[C@@H]1[C@H]3O	-	3.2µM	-	.	-	-
COc1ccc(/C=N/Nc2nnc(-c3ncc[nH]3)c3ccccc23)cc1	-	?	-	-	-	-
CCCc1cc(-c2n[nH]c(C)c2-c2ccc(C(=O)OCC)o2)c(O)cc1O	-	-	-34	-	-	?
Cc1cc(C(=O)CSc2nnnn2C)c(C)n1-c1ccc2c(c1)OCCO2	-	-	-44.9	-	-	-
CC1Cc2ccccc2N1c1ncnc(N)c1[N+](=O)[O-] (centres undefined)	-	0.89µM	-	?	-	-
Fc1ccc(Nc2ncnc3c2nc2n3CCCC2)cc1	-	.	.	.	-	.
Cc1cc(C)c(NC(=O)Cn2c(=O)n(CCC(=O)NCc3ccc4c(c3)OCO4)c(=O)c3ccccc32)c(C)c1	-	.	.	.	?	.
COc1cc(CNc2ccc(N3CCOCC3)cc2)ccc1OCC(=O)NC(C)(C)C	.	.	-	.	.	.
Cc1onc(-c2ccccc2)c1C(=O)NC(=S)NNC(=O)c1ccccc1O	-	?	-	.	-	18µM
COc1ccc(CN2C(=O)c3cccnc3C2Nc2cc(Cl)c(OC)cc2OC)cc1 (centres undefined)	-	-	-	-	-	16µM
COC(=O)CCCC1=CC2=C(c3ccccc3)C(=O)C(C)(OC(=O)C3CCCC3)C(=O)C2=CN1CCCCO (centres undefined)	-[11.2 µM]	-[9.22 µM]	-	-[10 µM]	-[11.2 µM]	?
CC1(C)Cc2c(c(N3CCOCC3)nc3sc(C(N)=O)c(N)c23)CO1	-	-[9.22 µM]	-30	-[10 µM]	-	?
CCOCCCNC(=O)c1c(N)n(-c2ccc3c(c2)OCO3)c2nc3ccccc3nc12	-	-[9.22 µM]	-35.0	-[10 µM]	-	?
CCN(CC(=O)c1c(N)n(C)c(=O)n(C)c1=O)c1cccc2ccccc12	-	?	-43.4	-[10 µM]	-	?
CCCCCCn1c(=O)[nH]c2nc3cc(N)ccc3nc2c1=O	-	?	-40	-[10 µM]	-	-
O=C(c1ccccc1)[C@@H]1[C@@H](C(=O)c2ccc(F)cc2)[C@@]2(C(=O)Nc3ccccc32)[C@H]2c3ccccc3C=CN12	-	?	-30.9	-[10 µM]	-	-
COc1ccc(CCNC(=O)Cc2c(C)c3c(cc(C)c4c(C)coc43)oc2=O)cc1	-	.	.	.	-	.
